# Biological target: PUM1 PUF domain R3-CRS (Homo sapiens, UniProt Q14671 828-1176, Q939S)
# Test: yeast three-hybrid, YBZ-1, SC-Leu-His + 0.5 mM 3-AT, 4 days
# Conditions: tags: N-Gal4 AD-HA kept; label: inside an RPR1-promoter hybrid RNA with tandem MS2 sites; ssRNA
# How it was run: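 The interaction score is the log change in how often each variant appears, from input to selection. Frequencies came from PCR-amplified, Illumina-sequenced repeat regions of Pumilio-1 PUF domain libraries grown in strain YBZ-1 (LexA–MS2 coat fusion, HIS3 reporter) alongside matching RNA elements. Input plates were SC-Leu and selection plates were SC-Leu-His + 0.5 mM 3-AT, each for four days, and the log2 calculation used a pseudocount of 1 where a variant was absent.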
# Chain of PUM1 PUF domain R3-CRS (Q14671 828-1176 Q939S): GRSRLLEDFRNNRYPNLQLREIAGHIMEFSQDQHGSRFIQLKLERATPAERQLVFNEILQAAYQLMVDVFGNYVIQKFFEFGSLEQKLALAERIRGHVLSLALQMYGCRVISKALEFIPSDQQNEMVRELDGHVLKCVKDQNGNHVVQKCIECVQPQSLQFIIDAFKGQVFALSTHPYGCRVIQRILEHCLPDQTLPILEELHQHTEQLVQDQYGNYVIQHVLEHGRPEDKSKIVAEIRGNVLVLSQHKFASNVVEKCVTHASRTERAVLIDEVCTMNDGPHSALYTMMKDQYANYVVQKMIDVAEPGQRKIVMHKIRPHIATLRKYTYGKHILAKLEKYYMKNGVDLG
row,Sequence,binding signal
1,GGCUAGAACUAGUGGAUCCCCCGGCGCCCGGCGGCUCGAGCCCGGGUAAGUGUAAAUAGUCUGCAUGCCGCCGGGCGCCAUGCCUGCAGGUCGACUCUAGAAAACAUG,3.28 log2 enrichment (interaction score)
2,GGCUAGAACUAGUGGAUCCCCCGGCGCCCGGCGGCUCGAGCCCGGGUAAGUGUAAGUAGUCUGCAUGCCGCCGGGCGCCAUGCCUGCAGGUCGACUCUAGAAAACAUG,2.6 log2 enrichment (interaction score)
3,GGCUAGAACUAGUGGAUCCCCCGGCGCCCGGCGGCUCGAGCCCGGGUAAGUGUAAUUAGUCUGCAUGCCGCCGGGCGCCAUGCCUGCAGGUCGACUCUAGAAAACAUG,0.43 log2 enrichment (interaction score)

# Reference: paper PMC8384837, “Expanding the binding specificity for RNA recognition by a PUF domain”
